PubChem BioAssay (EPA / NIEHS)
Values joined by “and” are separate entries in the source; they are usually repeats but may differ in a detail not shown here. Equal values may be shown once. More than one record can exist for a structure, and the calls need not agree. Active and inactive are the calls of the source. How the source made its calls: active means hit-call score of the fitted dose curve at least 0.9, where 1 is the maximum; inactive means score below 0.9.

Tests used:
[1] = read-out: Vascular endothelial growth factor receptor 2 (Homo sapiens) (UniProt P35968); test: BSK_4H_VEGFRII: BioMAP Diversity Plus: 4H Assay for Vascular endothelial growth factor receptor 2 (VEGFR2) Biomarker Activity (AID 2283031); conditions: primary human endothelial cells (HUVEC); actives raise or lower the signal;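 on AC50: cell-surface VEGFR2 protein level quantified by ELISA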
In short: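 Primary human umbilical vein endothelial cells in the BioMAP 4H system were dosed with test chemical, and 24 h later VEGFRII was measured by ELISA. Activity was fitted bidirectionally against DMSO as negative control and baseline.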

[2] = read-out: Human Leukocyte Antigen - DR isotype (HLADR), HLA-DRA (gene 3122); test: BSK_BE3C_HLADR: BioMAP Diversity Plus: BE3C Assay for Human Leukocyte Antigen - DR isotype (HLADR) Biomarker Activity (AID 2283032); conditions: primary human bronchial epithelial cells; actives raise or lower the signal
In short: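 BioMAP BE3C format: human bronchial epithelium, 24 h compound treatment, ELISA detection of HLA-DR, with bidirectional analysis relative to DMSO.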

[3] = read-out: Vascular cell adhesion molecule 1 (VCAM1), VCAM1 (gene 7412); test: BSK_4H_VCAM1: BioMAP Diversity Plus: 4H Assay for Vascular cell adhesion molecule 1 (VCAM1) Biomarker Activity (AID 2283033); conditions: primary human endothelial cells (HUVEC); actives raise or lower the signal
In short: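 In this human endothelial (HUVEC) system, biomarker ELISA was run 24 h after compound addition, and total protein in parallel wells was assessed by SRB at 560 nm; DMSO served as negative control.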

[4] = read-out: Interferon-gamma inducible Protein 10 (IP10), CXCL10 (gene 3627); test: BSK_BE3C_IP10: BioMAP Diversity Plus: BE3C Assay for Interferon-gamma inducible Protein 10 (IP10) Biomarker Activity (AID 2283034); conditions: primary human bronchial epithelial cells; actives raise or lower the signal
In short: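 BE3C cells (human bronchial epithelial, primary); 24 h exposure; ELISA for IP-10; DMSO-referenced bidirectional fit.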

[5] = read-out: Monokine induced gamma interferon (MIG), CXCL9 (gene 4283); test: BSK_BE3C_MIG: BioMAP Diversity Plus: BE3C Assay for Monokine induced gamma interferon (MIG) Biomarker Activity (AID 2283035); conditions: primary human bronchial epithelial cells; actives raise or lower the signal
In short: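 Dose cells (human primary bronchial epithelial), incubate 24 h, quantify MIG by ELISA, then fit concentration–response in both directions relative to DMSO control.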

[6] = read-out: Transforming growth factor beta 1 (TGFb1), TGFB1 (gene 7040); test: BSK_BE3C_TGFb1: BioMAP Diversity Plus: BE3C Assay for Transforming growth factor beta 1 (TGFb1) Biomarker Activity (AID 2283036); conditions: primary human bronchial epithelial cells; actives raise or lower the signal
In short: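 TGF-b1 measured via ELISA, 24 h after chemical dosing of human bronchial epithelial cells (BE3C). Overt cytotoxicity assessed in parallel by SRB (0.1%, TCA-fixed, 560 nm); analysis bidirectional relative to DMSO.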

[7] = read-out: Plasminogen activator inhibitor-1 (PAI1), SERPINE1 (gene 5054); test: BSK_BE3C_PAI1: BioMAP Diversity Plus: BE3C Assay for Plasminogen activator inhibitor-1 (PAI1) Biomarker Activity (AID 2283037); conditions: primary human bronchial epithelial cells; actives raise or lower the signal
In short: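 In this multiplexed primary-cell system, bronchial epithelial cells receive test chemical and are sampled at 24 h. PAI-1 is read by ELISA, with DMSO serving as negative control for bidirectional fitting.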

[8] = read-out: urokinase plasminogen activator (uPA), PLAU (gene 5328); test: BSK_BE3C_uPA: BioMAP Diversity Plus: BE3C Assay for urokinase plasminogen activator (uPA) Biomarker Activity (AID 2283038); conditions: primary human bronchial epithelial cells; actives raise or lower the signal
In short: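 Human primary bronchial epithelial cells were exposed to chemical for 24 h, then uPA levels were measured by ELISA. Responses were fitted bidirectionally against DMSO as negative control and baseline. Parallel SRB staining of total protein gauged overt cytotoxicity.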

[9] = read-out: Urokinase-type plasminogen activator receptor (uPAR), PLAUR (gene 5329); test: BSK_BE3C_uPAR: BioMAP Diversity Plus: BE3C Assay for Urokinase-type plasminogen activator receptor (uPAR) Biomarker Activity (AID 2283039); conditions: primary human bronchial epithelial cells; actives raise or lower the signal
In short: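 Chemically treated human bronchial epithelial cells (lung primary) are assayed for uPAR by ELISA after 24 h, with data fitted in both directions using DMSO as negative control.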

[10] = read-out: Interleukin-6 (IL6), IL6 (gene 3569); test: BSK_CASM3C_IL6: BioMAP Diversity Plus: CASM3C Assay for Interleukin-6 (IL6) Biomarker Activity for (AID 2283040); conditions: primary human coronary artery smooth muscle cells; actives raise or lower the signal
[11] = read-out: Tissue plasminogen activator (tPA), PLAT (gene 5327); test: BSK_BE3C_tPA: BioMAP Diversity Plus: BE3C Assay for Tissue plasminogen activator (tPA) Biomarker Activity (AID 2283041); conditions: primary human bronchial epithelial cells; actives raise or lower the signal
In short: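 Using human lung primary bronchial epithelial cells, tPA was measured by ELISA 24 h after dosing; data fitted relative to DMSO.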

[12] = read-out: Interleukin-8 (IL8), CXCL8 (gene 3576); test: BSK_CASM3C_IL8: BioMAP Diversity Plus: CASM3C Assay for Interleukin-8 (IL8) Biomarker Activity (AID 2283042); conditions: primary human coronary artery smooth muscle cells; actives raise or lower the signal;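 further: IL-8 protein level quantified by ELISA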
[13] = read-out: Human Leukocyte Antigen - DR isotype (HLADR), HLA-DRA (gene 3122); test: BSK_CASM3C_HLADR: BioMAP Diversity Plus: CASM3C Assay for Human Leukocyte Antigen - DR isotype (HLADR) Biomarker Activity (AID 2283043); conditions: primary human coronary artery smooth muscle cells; actives raise or lower the signal;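 further: cell-surface HLA-DR protein level quantified by ELISA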
[14] = read-out: Macrophage colony-stimulating factor (MCSF), CSF1 (gene 1435); test: BSK_CASM3C_MCSF: BioMAP Diversity Plus: CASM3C Assay for Macrophage colony-stimulating factor (MCSF) Biomarker Activity (AID 2283044); conditions: primary human coronary artery smooth muscle cells; actives raise or lower the signal;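 further: M-CSF protein amount quantified by ELISA after 24 h exposure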
[15] = read-out: Low-density lipoprotein receptor (LDLR), LDLR (gene 3949); test: BSK_CASM3C_LDLR: BioMAP Diversity Plus: CASM3C Assay for Low-density lipoprotein receptor (LDLR) Biomarker Activity (AID 2283045); conditions: primary human coronary artery smooth muscle cells; actives raise or lower the signal;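 further: LDLR protein level on the cell surface quantified by ELISA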
[16] = read-out: Monocyte Chemoattractant Protein-1 (MCP1), CCL2 (gene 6347); test: BSK_CASM3C_MCP1: BioMAP Diversity Plus: CASM3C Assay for Monocyte Chemoattractant Protein-1 (MCP1) Biomarker Activity (AID 2283046); conditions: primary human coronary artery smooth muscle cells; actives raise or lower the signal;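 further: MCP-1 level quantified by ELISA 24 h after dosing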
[17] = BSK_CASM3C_Proliferation: Cell Proliferation Assessment in the BioMAP Diversity Plus: CASM3C Assay (AID 2283047); conditions: primary human coronary artery smooth muscle cells;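 further: sulforhodamine B total protein stain as relative cell number at 560 nm; sub-confluent cells exposed 48 h before staining; fitted both ways against DMSO so gain or loss of cell number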
[18] = read-out: Monokine induced gamma interferon (MIG), CXCL9 (gene 4283); test: BSK_CASM3C_MIG: BioMAP Diversity Plus: CASM3C Assay for Monokine induced gamma interferon (MIG) Biomarker Activity (AID 2283048); conditions: primary human coronary artery smooth muscle cells; actives raise or lower the signal
[19] = read-out: serum amyloid A (SAA), SAA1 (gene 6288); test: BSK_CASM3C_SAA: BioMAP Diversity Plus: CASM3C Assay for serum amyloid A (SAA) Biomarker Activity (AID 2283049); conditions: primary human coronary artery smooth muscle cells; actives raise or lower the signal;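 further: SAA protein level quantified by ELISA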
[20] = BSK_CASM3C_SRB: Viability Assessment in the BioMAP Diversity Plus: CASM3C Assay (AID 2283050); conditions: primary human coronary artery smooth muscle cells;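 further: total protein by SRB staining as cytotoxicity measure in parallel cultures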

Measured: AC50

CC(C)OC(=O)Nc1cccc(Cl)c1
inactive: [1] | [2] | [3] | [4] | [5] | [6] | [7] | [8] | [9] | [10] | [11] | [12] | [13] | [14] | [15] | [16] | [17] | [18] | [19] | [20]

CC[C@H](C)[C@H]1O[C@]2(C=C[C@@H]1C)C[C@@H]1C[C@@H](C/C=C(\C)[C@@H](O[C@H]3C[C@H](OC)[C@@H](O[C@H]4C[C@H](OC)[C@@H](O)[C@H](C)O4)[C@H](C)O3)[C@@H](C)/C=C/C=C3\CO[C@@H]4[C@H](O)C(C)=C[C@@H](C(=O)O1)[C@]34O)O2 (tested in a mixture with another compound)
active: [1] 5.27 µM | [2] 5.87 µM | [3] 11.6 µM | [4] 5.96 µM | [6] 20 µM | [7] 5.51 µM | [8] 5.41 µM | [10] 13.9 µM | [11] 5.27 µM | [12] 17.4 µM | [13] 9.73 µM | [14] 20 µM | [16] 11.7 µM | [17] 6.85 µM | [18] 29.7 µM | [20] 15 µM
inactive: [15] | [19]

COc1cc(OC)nc(NC(=O)NS(=O)(=O)c2cc(NC=O)ccc2C(=O)N(C)C)n1
inactive: [1] | [2] | [3] | [4] | [5] | [6] | [7] | [8] | [9] | [10] | [11] | [12] | [13] | [14] | [15] | [16] | [17] | [18] | [19] | [20]

CCOCN(C(=O)CCl)c1c(C)cccc1CC
active: [2] 15.3 µM | [3] 19.2 µM | [12] 15.8 µM | [17] 30 µM
inactive: [1] | [5] | [6] | [7] | [8] | [9] | [10] | [11] | [13] | [14] | [15] | [16] | [18] | [19] | [20]

O=[N+]([O-])/N=C1\NCCN1Cc1ccc(Cl)nc1
inactive: [1] | [2] | [3] | [4] | [5] | [6] | [7] | [8] | [10] | [11] | [12] | [13] | [14] | [15] | [16] | [17] | [18] | [19] | [20]

ClC1C(Cl)C(Cl)C(Cl)C(Cl)C1Cl (centres undefined)
inactive: [1] | [2] | [3] | [5] | [6] | [7] | [8] | [10] | [11] | [12] | [13] | [14] | [15] | [16] | [17] | [18] | [19] | [20]
active: [14] 32.4 µM | [15] 27.8 µM | [17] 20 µM and 29.6 µM | [19] 34.8 µM | [20] 35.2 µM

Clc1ccccc1-c1nnc(-c2ccccc2Cl)nn1
inactive: [1] | [2] | [3] | [5] | [7] | [8] | [9] | [10] | [11] | [12] | [13] | [14] | [15] | [16] | [18] | [19] | [20]
active: [6] 32.5 µM

N#CN
active: [6] 0.638 µM
inactive: [1] | [2] | [3] | [5] | [7] | [8] | [9] | [10] | [11] | [12] | [13] | [14] | [15] | [16] | [17] | [18] | [19] | [20]

Oc1ccc(Cl)cc1Cc1ccccc1
active: [1] 23.8 µM | [2] 34.7 µM [middle of 7 runs] | [3] 31 µM [middle of 6 runs] | [5] 37.3 µM [middle of 7 runs] | [6] 33.9 µM [middle of 7 runs] | [7] 34.4 µM [middle of 7 runs] | [8] 36.3 µM [middle of 7 runs] | [9] 32.1 µM [middle of 7 runs] | [10] 30.5 µM [middle of 4 runs] | [11] 29.7 µM [middle of 7 runs] | [12] 31.5 µM [middle of 5 runs] | [13] 31.1 µM [middle of 7 runs] | [14] 29.6 µM [middle of 7 runs] | [15] 29.1 µM [middle of 5 runs] | [16] 37.5 µM [middle of 4 runs] | [17] 32.2 µM [middle of 7 runs] | [18] 32.7 µM [middle of 6 runs] | [19] 31.1 µM [middle of 6 runs] | [20] 32.4 µM [middle of 7 runs]
inactive: [1] | [10] | [12] | [15] | [18]

CC(C)(C)C(O)C(Oc1ccc(Cl)cc1)n1cncn1 (centres undefined)
inactive: [1] | [2] | [3] | [5] | [6] | [7] | [8] | [9] | [10] | [11] | [12] | [13] | [14] | [15] | [16] | [17] | [18] | [19] | [20]
active: [2] 24.2 µM

CCC(C)Nc1c([N+](=O)[O-])cc(C(C)(C)C)cc1[N+](=O)[O-] (centres undefined)
inactive: [2] | [5] | [6] | [7] | [8] | [9] | [10] | [11] | [12] | [13] | [14] | [15] | [16] | [17] | [18] | [19] | [20]
active: [1] 21 µM | [3] 15.8 µM
